Assay results reported in PubChem BioAssay AID2283105 (EPA ToxCast).
The source made the active and inactive calls. The calls were made as follows: active = hit-call score of the fitted dose curve at least 0.9, where 1 is the maximum; inactive = score below 0.9.

The compounds below were run against human CYP2E1, CYP2E1 (gene 1571) (UniProt P05181) (assay: NVS_ADME_hCYP2E1: NovaScreen (NVS) CYP450-related Enzyme Activity (ADME) Assay for human CYP2E1).
Protocol: NVS_ADME_hCYP2E1 is a biochemical, single-readout assay that uses extracted gene-proteins in a cell-free assay. Measurements were taken 0.5 hour after chemical dosing in a 96-well plate.NVS_ADME_hCYP2E1 is one of one assay component(s) measured or calculated from the NVS_ADME_hCYP2E1 assay. It is designed to make measurements of enzyme activity, a form of enzyme reporter, as detected with fluorescence intensity signals by Fluorescence technology.Data from the assay component NVS_ADME_hCYP2E1 was analyzed into 1 assay endpoint. This assay endpoint, NVS_ADME_hCYP2E1, was analyzed in the positive analysis fitting direction relative to Acetonitrile as the negative control and baseline of activity. Using a type of enzyme reporter, loss-of-signal activity can be used to understand changes in the enzymatic activity as they relate to the gene CYP2E1. Furthermore, this assay endpoint can be referred to as a primary readout, because this assay has produced multiple assay endpoints where this one serves a enzymatic activity function. To generalize the intended target to other relatable targets, this assay endpoint is annotated to the cyp intended target family, where the subfamily is xenobiotic metabolism.
Binding assays used specific radioligands (tritiated, iodinated) with non-radioactive competitive displacement ligands in agonist or antagonist protocols (as indicated) and various reference compounds and inhibitors to titrate specific binding to receptors and transporters. Most enzyme assays (CYPs, kinases, phosphatases, proteases, HDACs) used recombinant protein and specific substrates (fluorescence mostly, some colorimetric and radioactive) and inhibitors, followed by a biochemical separation of substrate and product. All assays for the biochemical HTS were initially run in duplicate at a single concentration (10 uM for CYP450 assays and 25 uM for all others). Assay-chemical combinations meeting a pre-defined threshold (e.g., 30% inhibition and other criteria defined below) were then run in singleton concentration-response format with maximum concentration of 20 uM for CYPs and 50 uM for all others. Each assay was run with positive and negative controls, and concurrent controls on every plate. The follow-up (secondary) screen tested active chemical-pairs in concentration series, as well as a few additional assays not tested in the primary screen, some selected negative inactives, and several cases re-run in the concentration series for confirmatory purposes.

Chain of human CYP2E1, CYP2E1 (gene 1571) (P05181 whole entry, looked up): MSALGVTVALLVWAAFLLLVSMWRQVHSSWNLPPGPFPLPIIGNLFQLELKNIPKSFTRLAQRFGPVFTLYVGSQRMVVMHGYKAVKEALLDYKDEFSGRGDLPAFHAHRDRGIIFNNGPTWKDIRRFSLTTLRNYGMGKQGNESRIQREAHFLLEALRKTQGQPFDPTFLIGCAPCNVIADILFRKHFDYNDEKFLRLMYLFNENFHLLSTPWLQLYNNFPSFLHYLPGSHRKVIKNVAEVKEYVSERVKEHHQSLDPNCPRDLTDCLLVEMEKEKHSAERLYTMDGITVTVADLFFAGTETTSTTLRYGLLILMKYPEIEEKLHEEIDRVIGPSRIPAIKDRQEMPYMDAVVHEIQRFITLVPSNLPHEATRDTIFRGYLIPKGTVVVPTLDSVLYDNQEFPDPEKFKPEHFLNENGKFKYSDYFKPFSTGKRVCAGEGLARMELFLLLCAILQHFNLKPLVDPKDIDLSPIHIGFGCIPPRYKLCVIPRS

Row | SMILES | outcome | AC50
1 | COP(=S)(OC)SCn1nnc2ccccc2c1=O | inactive | –
2 | CC(C)NC(=O)N1CC(=O)N(c2cc(Cl)cc(Cl)c2)C1=O | inactive | –
3 | CCCN(CCOc1c(Cl)cc(Cl)cc1Cl)C(=O)n1ccnc1 | – | 486 nM (active)
4 | COP(=S)(OC)Oc1ccc([N+](=O)[O-])cc1 | inactive | –
5 | N#CSCSC#N | inactive | –
6 | CC(C)(C)C(O)C(Oc1ccc(Cl)cc1)n1cncn1 (configuration not stated) | – | 604 nM (active)
7 | COc1nn(CSP(=S)(OC)OC)c(=O)s1 | inactive | –
8 | COP(=S)(OC)Oc1ccc([N+](=O)[O-])c(C)c1 | – | 319 nM (active)
9 | FC(F)C(F)(F)OCC(Cn1cncn1)c1ccc(Cl)cc1Cl (configuration not stated) | inactive | –
10 | CCC(=NOC/C=C/Cl)C1=C(O)CC(C2CCOCC2)CC1=O (configuration not stated) | – | 3500 nM (active)
11 | N#Cc1c[nH]cc1-c1cccc2c1OC(F)(F)O2 | inactive | –
12 | CC[C@H](C)[C@H]1O[C@]2(C=C[C@@H]1C)C[C@@H]1C[C@@H](C/C=C(\C)[C@@H](O[C@H]3C[C@H](OC)[C@@H](O[C@H]4C[C@H](OC)[C@@H](NC)[C@H](C)O4)[C@H](C)O3)[C@@H](C)/C=C/C=C3\CO[C@@H]4[C@H](O)C(C)=C[C@@H](C(=O)O1)[C@]34O)O2 | – | 551 nM (active)
